Reference: PubChem BioAssay (NCATS)
Inconclusive results are not listed. Calls of active or inactive are those of the source. Unless noted, calls come from the whole dose curve; as a rule, active = well fitted curve in the direction sought with a large enough effect; inconclusive = small, poorly fitted or top-dose-only effect, or another doubt; inactive = no such curve, though single readings can be large; an effect the other way counts as inactive or inconclusive.

Key:
[1] = qHTS assay for measurement of the activity of small molecule inhibitors on Zika virus induced Caspase-3 activity in human iPSC derived neural progenitor cells (hNPCs) (AID 1224857); note: nearly all actives have a fitted effect of over 65% in size
How it was run: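 Human iPSC-derived neural progenitor cells pretreated 1 hr with compounds, then infected with Zika virus (2 FFU/cell) for 6 hours at 37 C. Caspase-3/7 measured by Caspase-Glo luminescence; % inhibition calculated from induction scaled to uninfected (0%) and infected (100%) wells.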

[2] = qHTS assay for measurement of the activity of small molecule inhibitors on Zika virus induced Caspase-3 activity in human astrocytoma cells (AID 1224859)
How it was run: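 SNB-19 astrocytoma cells, 250/well, pretreated 1 h with compounds, then Zika virus at 2 FFU/cell for 6 h at 37 C; Caspase-Glo 3/7 luminescence after 30 min; percent inhibition normalised to uninfected and infected controls.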

[3] = P-glycoprotein substrates identified in KB-8-5-11 adenocarcinoma cell line, qHTS therapeutic library screen (AID 1346987); note: series mostly up to about 44 µM; nearly all actives have a fitted effect of over 65% in size
How it was run: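 In this qHTS, P-gp-rich KB-8-5-11 cells received library compounds across a concentration range. Viability was quantified by luminescence after 72 h at 37 degree C.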

[4] = qHTS of pediatric cancer cell lines to identify multiple opportunities for drug repurposing: Primary screen for TC32 cells (AID 1347089); note: nearly all actives have a fitted effect of over 60% in size; note: potency is the fitted concentration of half-maximal effect
How it was run: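 Luminescent ATP read-out (CellTiter-Glo) of metabolically active TC32 cells after 48 h exposure. Concentration-response curves came from 11-point (MIPE, 0.78 nM–46 µM) or 8-point (NPC, 0.59 nM–46 µM) primary titrations; follow-up used 11 points.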

[5] = qHTS of pediatric cancer cell lines to identify multiple opportunities for drug repurposing: Primary screen for SJ-GBM2 cells (AID 1347091); note: potency is the fitted concentration of half-maximal effect
How it was run: (§1)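 Viability measured as metabolically active cells via CellTiter-Glo luminescence following 48 hours of compound exposure, 11-point dilutions in confirmatory testing. 500-1,000 cells/well plated 5 hours before dosing; controls were DMSO and 2.3 µM bortezomib.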

[6] = qHTS of pediatric cancer cell lines to identify multiple opportunities for drug repurposing: Primary screen for A673 cells (AID 1347092); note: nearly all actives have a fitted effect of over 45% in size; note: potency is the fitted concentration of half-maximal effect
How it was run: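 Cell viability of A673 measured by CellTiter-Glo ATP luminescence after 48 hours compound exposure. Dilution series spanned 0.78 nM to 46 µM (MIPE, 11-point) or 0.59 nM to 46 µM (NPC, 8-point); bortezomib 2.3 uM positive control.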

[7] = NS1 protein of Zika virus - qHTS assay to identify small molecule inhibitors in human HEK 293 cells (AID 1347053); note: series mostly up to about 46 µM; nearly all actives have a fitted effect of over 55% in size
How it was run: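 Compound-treated (1 h pre-infection) HEK 293 cells infected with ZIKV MR766, MOI = 0.5; after 24 h at 37 C, NS1 read by TR-FRET; data normalized to uninfected and infected controls.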

[8] = qHTS of pediatric cancer cell lines to identify multiple opportunities for drug repurposing: Primary screen for DAOY cells (AID 1347090); note: series mostly up to about 46 µM; nearly all actives have a fitted effect of over 55% in size
How it was run: as §1

[9] = molecular target: Atrial natriuretic peptide receptor 2 (Homo sapiens) (UniProt P20594); assay: Natriuretic polypeptide receptor (hNpr2) antagonism - Pilot subtype selectivity assay (AID 1347050; calls by dose curve)
Atrial natriuretic peptide receptor 2 (Homo sapiens), sequence (P20594 whole entry, looked up): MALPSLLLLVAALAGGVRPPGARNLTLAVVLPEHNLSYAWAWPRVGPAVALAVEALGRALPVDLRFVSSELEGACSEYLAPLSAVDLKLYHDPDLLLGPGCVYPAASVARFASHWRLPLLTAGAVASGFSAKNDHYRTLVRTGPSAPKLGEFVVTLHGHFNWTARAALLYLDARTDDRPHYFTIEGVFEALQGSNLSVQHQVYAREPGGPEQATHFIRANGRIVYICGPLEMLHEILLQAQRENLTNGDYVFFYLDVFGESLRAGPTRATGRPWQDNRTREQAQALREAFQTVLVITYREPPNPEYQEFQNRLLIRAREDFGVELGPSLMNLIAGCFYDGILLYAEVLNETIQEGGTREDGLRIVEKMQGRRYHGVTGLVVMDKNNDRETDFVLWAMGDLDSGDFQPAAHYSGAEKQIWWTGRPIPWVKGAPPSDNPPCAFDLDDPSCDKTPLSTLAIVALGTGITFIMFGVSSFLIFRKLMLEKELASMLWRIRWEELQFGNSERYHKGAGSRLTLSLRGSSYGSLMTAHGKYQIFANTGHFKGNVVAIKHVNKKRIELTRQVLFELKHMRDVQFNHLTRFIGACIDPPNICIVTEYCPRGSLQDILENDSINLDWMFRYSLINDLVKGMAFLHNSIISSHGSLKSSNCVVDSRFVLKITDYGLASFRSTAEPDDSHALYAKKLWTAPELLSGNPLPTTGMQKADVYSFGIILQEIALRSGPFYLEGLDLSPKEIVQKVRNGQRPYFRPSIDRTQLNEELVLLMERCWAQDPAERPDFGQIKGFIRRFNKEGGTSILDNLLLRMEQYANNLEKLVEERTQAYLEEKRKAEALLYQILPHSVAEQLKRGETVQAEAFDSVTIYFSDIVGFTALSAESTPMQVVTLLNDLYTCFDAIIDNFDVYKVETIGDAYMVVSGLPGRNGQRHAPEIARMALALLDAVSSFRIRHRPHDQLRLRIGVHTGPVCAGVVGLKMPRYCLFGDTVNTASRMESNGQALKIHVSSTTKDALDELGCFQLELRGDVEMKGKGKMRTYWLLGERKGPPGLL
How it was run: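 Luminescence from a genetically encoded cGMP luciferase biosensor in hNpr2-expressing HEK293 cells is read before and 20 min after adding 1 nM hNppC. Test compounds, in interplate 1:5 titrations, are added 30-50 min ahead of the agonist.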

[10] = molecular target: Tyrosine-protein phosphatase non-receptor type substrate 1 (Homo sapiens) + Leukocyte surface antigen CD47 (Homo sapiens) (UniProt P78324+Q08722); assay: CD47-SIRPalpha protein protein interaction - LANCE assay qHTS validation (AID 1347057; active = well fitted curve in the direction sought with a large enough effect in the signal ratio, with a control signal flat, not every such curve was filed as active; the % refers to the signal ratio; note: series mostly up to about 38 µM)
Tyrosine-protein phosphatase non-receptor type substrate 1 (Homo sapiens) + Leukocyte surface antigen CD47 (Homo sapiens), sequence (P78324 whole entry, looked up, the tested form may be a part): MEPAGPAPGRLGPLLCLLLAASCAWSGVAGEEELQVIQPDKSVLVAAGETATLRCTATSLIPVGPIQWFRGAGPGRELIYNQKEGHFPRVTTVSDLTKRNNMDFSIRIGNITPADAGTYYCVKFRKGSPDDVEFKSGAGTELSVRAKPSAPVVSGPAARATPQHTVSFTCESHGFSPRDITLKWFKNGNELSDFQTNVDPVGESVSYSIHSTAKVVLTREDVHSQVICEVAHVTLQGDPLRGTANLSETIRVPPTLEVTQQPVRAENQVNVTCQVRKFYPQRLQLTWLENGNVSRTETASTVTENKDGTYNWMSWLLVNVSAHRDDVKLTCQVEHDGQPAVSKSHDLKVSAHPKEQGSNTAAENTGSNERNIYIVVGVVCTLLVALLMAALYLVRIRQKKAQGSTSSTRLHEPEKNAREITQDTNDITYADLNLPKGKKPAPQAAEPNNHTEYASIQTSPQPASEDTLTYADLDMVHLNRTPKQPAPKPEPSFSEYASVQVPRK
Tyrosine-protein phosphatase non-receptor type substrate 1 (Homo sapiens) + Leukocyte surface antigen CD47 (Homo sapiens), sequence (Q08722 whole entry, looked up, the tested form may be a part): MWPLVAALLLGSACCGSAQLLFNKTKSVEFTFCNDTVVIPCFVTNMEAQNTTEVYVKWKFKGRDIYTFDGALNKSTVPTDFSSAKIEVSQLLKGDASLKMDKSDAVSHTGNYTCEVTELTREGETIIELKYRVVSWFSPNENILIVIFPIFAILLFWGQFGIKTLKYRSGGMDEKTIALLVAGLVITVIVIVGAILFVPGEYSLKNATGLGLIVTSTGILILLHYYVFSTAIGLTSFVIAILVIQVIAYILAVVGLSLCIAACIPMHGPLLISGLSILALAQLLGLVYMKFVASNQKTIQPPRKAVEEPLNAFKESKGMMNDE
How it was run: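 Inhibition of soluble CD47/SIRPalpha ectodomain association by titrated compounds, measured as 665/615 nm time-resolved FRET ratio after sequential 30 min room-temperature incubations.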

[11] = molecular target: Parathyroid hormone/parathyroid hormone-related peptide receptor (Homo sapiens) (UniProt Q03431); assay: qHTS for PTHR1 Agonists: Optimization Screen against the NCGC LOPAC library (AID 1347079);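 note: GloSensor cAMP luminescence in HEK-293 GP2 cells expressing human PTHR1 with IBMX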
Parathyroid hormone/parathyroid hormone-related peptide receptor (Homo sapiens), sequence (Q03431 whole entry, looked up): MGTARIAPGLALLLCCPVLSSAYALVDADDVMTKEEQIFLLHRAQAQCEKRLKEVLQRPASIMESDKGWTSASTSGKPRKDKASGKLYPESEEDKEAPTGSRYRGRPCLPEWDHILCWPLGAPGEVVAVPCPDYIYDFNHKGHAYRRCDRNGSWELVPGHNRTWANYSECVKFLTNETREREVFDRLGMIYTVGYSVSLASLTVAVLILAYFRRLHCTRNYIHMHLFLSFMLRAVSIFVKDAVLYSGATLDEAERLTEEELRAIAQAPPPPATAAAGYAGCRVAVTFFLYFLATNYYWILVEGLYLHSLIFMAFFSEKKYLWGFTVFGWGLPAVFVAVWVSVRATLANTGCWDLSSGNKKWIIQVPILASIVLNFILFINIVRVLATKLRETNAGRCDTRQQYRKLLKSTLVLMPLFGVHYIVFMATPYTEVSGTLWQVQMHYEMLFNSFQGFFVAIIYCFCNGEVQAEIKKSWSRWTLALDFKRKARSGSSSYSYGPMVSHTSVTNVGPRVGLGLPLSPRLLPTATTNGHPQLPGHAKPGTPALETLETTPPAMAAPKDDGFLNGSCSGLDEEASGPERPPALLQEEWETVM
How it was run: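 Signal increase flags agonism. GP2 cells, derived from HEK-293, express human PTHR1 and a GloSensor cAMP construct.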

Measured: Potency

Cc1cc(OCCOCC[N+](C)(C)Cc2ccccc2)ccc1C(C)(C)CC(C)(C)C
active: [4] 26.4 µM | [5] 21.1 µM | [6] 10.6 µM
inactive: [1] | [2] | [3]

CO[C@@]1(NC(=O)CSC[C@@H](N)C(=O)O)C(=O)N2C(C(=O)O)=C(CSc3nnnn3C)CS[C@@H]21
inactive: [1] | [2] | [3] | [7] | [4] | [5] | [6]

Cc1ccc(O)cc1
inactive: [1] | [2] | [3] | [7] | [4] | [8] | [5] | [6]

Nc1ccc(O)cc1
inactive: [1] | [2] | [3] | [7] | [4] | [5]

O=C(CCCCC(=O)Nc1c(I)cc(I)c(C(=O)O)c1I)Nc1c(I)cc(I)c(C(=O)O)c1I
inactive: [1] | [2] | [3] | [7] | [4] | [8] | [6]

C1N2CN3CN1CN(C2)C3
inactive: [1] | [2] | [3] | [7] | [4] | [5] | [6]

O=[N+]([O-])c1ccc(-c2nc(-c3ccc(F)cc3)c(-c3ccncc3)[nH]2)cc1
inactive: [1] | [2] | [9] | [7] | [10] | [11]

CCCCN(CCN(CCCC)C(=O)N1CCOCC1)C(=O)N1CCOCC1
inactive: [1] | [2] | [7] | [4]

CCCOc1ccc2c(c1)CC[C@@H]1[C@@H]2CC[C@]2(C)C(OC)CC[C@@H]12 (some centres undefined)
inactive: [1] | [2] | [7] | [4] | [8] | [5]

COc1ccc([C@@H]2Sc3ccccc3NC(=O)[C@@H]2O)cc1
inactive: [1] | [2] | [7]

CCOC(=O)N1CCC(Nc2ccc(Cl)cc2N)CC1
inactive: [1] | [2] | [7] | [4] | [8] | [5]

COc1ccc(-n2nc(CCC(=O)N(C)O)cc2-c2ccc(Cl)cc2)cc1
active: [4] 16.7 µM
inactive: [1] | [2] | [7]

COc1cc2nc(Cl)nc(N)c2cc1OC
inactive: [1] | [2] | [7] | [4] | [8] | [5]

O=C(Oc1ccccc1)c1cccc(C(=O)Oc2ccccc2)c1
inactive: [1] | [2] | [7] | [4] | [8] | [5]

C=C(C)C(=O)OCC(O)CO (centres undefined)
inactive: [1] | [2] | [7] | [4] | [8] | [5]

CCCC(=O)O[C@]1(C(=O)COC(=O)CC)CC[C@H]2[C@@H]3CCC4=CC(=O)CC[C@]4(C)[C@H]3[C@@H](O)C[C@@]21C
inactive: [1] | [2] | [7] | [4] | [8] | [5]
